Measurements taken from the supplement of paper PMC10849652.
About 8,800 targets were measured; listed, in parts, are those with a hit and a random draw of the rest. About 0.5% of all pairs of compound and target were hits. Values without a mark were called inactive.

Assays:
Experiment in all cases: log2 fold change, soluble protein after heating vs DMSO (PISA); higher = thermal stabilisation; K562 lysate, 10 uM; active = over 0.2 and 3.5 SD of the protein, either way, in both replicates (recomputed)
vemurafenib = compound: CCCS(=O)(=O)Nc1ccc(F)c(C(=O)c2c[nH]c3ncc(-c4ccc(Cl)cc4)cc23)c1F [vemurafenib]
Summary of the method: (§1)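 Following dounce homogenisation of K562 pellets in PBS pH 7.4 with 1 mM MgCl2, crude extract at 1 mg/mL protein was incubated for 30 min with 10 μM compound. Aliquots were then heated for 3 min over 48°C-58°C and pooled, NP-40 was added to 0.5% at 4°C, and soluble protein was recovered as the supernatant at 21,000xg for 90 min. Channel-sum-equalised TMTpro 16plex LC-MS/MS quantified this protein. Each value, from duplicates, is a log-two fold change in thermal stability relative to solvent controls.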

[1] = compound: CCCS(=O)(=O)Nc1ccc(F)c(C(=O)c2c[nH]c3ncc(Cl)cc23)c1F
Summary of the method: as §1

barasertib = compound: CCN(CCCOc1ccc2c(Nc3cc(CC(=O)Nc4cccc(F)c4)[nH]n3)ncnc2c1)CCOP(=O)(O)O [barasertib]
Summary of the method: as §1

volasertib = compound: CC[C@@H]1C(=O)N(C)c2cnc(Nc3ccc(C(=O)N[C@H]4CC[C@H](N5CCN(CC6CC6)CC5)CC4)cc3OC)nc2N1C(C)C [volasertib]
Summary of the method: as §1

[2] = compound: CCn1cc(-c2ccnc3[nH]c(-c4cccc(CN(C)C)c4)cc23)c(-c2ccc(NC(=O)N(C)C)cc2)n1
Summary of the method: as §1

[3] = compound: CN1CCC(CNc2ccc3ncc(-c4cccc(OC(F)(F)F)c4)n3n2)CC1
Summary of the method: as §1

sotrastaurin = compound: CN1CCN(c2nc(C3=C(c4c[nH]c5ccccc45)C(=O)NC3=O)c3ccccc3n2)CC1 [sotrastaurin]
Summary of the method: as §1

alvocidib = compound: CN1CC[C@H](c2c(O)cc(O)c3c(=O)cc(-c4ccccc4Cl)oc23)[C@H](O)C1 [alvocidib]
Summary of the method: as §1

defactinib = compound: CNC(=O)c1ccc(Nc2ncc(C(F)(F)F)c(NCc3nccnc3N(C)S(C)(=O)=O)n2)cc1 [defactinib]
Summary of the method: as §1

[4] = compound: COc1cc2nc(-c3cc(F)ccc3O)nc(N[C@@H]3CNC[C@H]3C(C)(C)O)c2cc1OC
Summary of the method: as §1

saracatinib = compound: CN1CCN(CCOc2cc(OC3CCOCC3)c3c(Nc4c(Cl)ccc5c4OCO5)ncnc3c2)CC1 [saracatinib]
Summary of the method: as §1

[5] = compound: CNC(=O)C1=CC=CC=C1NC2=NC(=NC=C2Cl)NC3=C(C=C(C=C3)N4CCOCC4)OC
Summary of the method: as §1

[6] = compound: CNc1nc(-c2ccc3c(N)n[nH]c3c2)cc(N2C[C@@H](C(=O)NC3CCCCC3)CC[C@H]2C)n1
Summary of the method: as §1

[7] = compound: CC[C@@H]1C(=O)N(C)c2cnc(Nc3ccc(C(=O)NC4CCN(C)CC4)cc3OC)nc2N1C1CCCC1
Summary of the method: as §1

[8] = compound: CCn1c(C(=O)N(C2CC2)C2CC2)cc2c3c(ncn3C)c(Nc3cc(C)n(C)n3)nc21
Summary of the method: as §1

Tubastatin A = compound: CN1CCc2c(c3ccccc3n2Cc2ccc(C(=O)NO)cc2)C1 [Tubastatin A]
Summary of the method: as §1

encorafenib = compound: COC(=O)N[C@@H](C)CNc1nccc(-c2cn(C(C)C)nc2-c2cc(Cl)cc(NS(C)(=O)=O)c2F)n1 [encorafenib]
Summary of the method: as §1

[9] = compound: COC(=O)[C@H](CCSC)NC(=O)C1=C(C=C(C=C1)NC[C@H](CS)N)C2=CC=CC=C2
Summary of the method: as §1

alisertib = compound: COc1cc(Nc2ncc3c(n2)-c2ccc(Cl)cc2C(c2c(F)cccc2OC)=NC3)ccc1C(=O)O [alisertib]
Summary of the method: as §1

gefitinib = compound: COc1cc2ncnc(Nc3ccc(F)c(Cl)c3)c2cc1OCCCN1CCOCC1 [gefitinib]
Summary of the method: as §1

Sequence of UniProt Q9H079 (Q9H079 whole entry, looked up): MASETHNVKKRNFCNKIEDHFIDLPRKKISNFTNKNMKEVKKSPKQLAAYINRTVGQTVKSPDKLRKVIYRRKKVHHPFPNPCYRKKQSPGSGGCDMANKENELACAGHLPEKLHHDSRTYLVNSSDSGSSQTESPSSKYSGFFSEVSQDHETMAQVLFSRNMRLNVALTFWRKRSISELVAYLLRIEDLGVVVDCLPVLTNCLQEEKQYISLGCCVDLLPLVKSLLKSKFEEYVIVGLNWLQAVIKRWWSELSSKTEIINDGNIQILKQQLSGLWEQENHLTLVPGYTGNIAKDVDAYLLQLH
Sequence of UniProt Q14571 (Q14571 whole entry, looked up): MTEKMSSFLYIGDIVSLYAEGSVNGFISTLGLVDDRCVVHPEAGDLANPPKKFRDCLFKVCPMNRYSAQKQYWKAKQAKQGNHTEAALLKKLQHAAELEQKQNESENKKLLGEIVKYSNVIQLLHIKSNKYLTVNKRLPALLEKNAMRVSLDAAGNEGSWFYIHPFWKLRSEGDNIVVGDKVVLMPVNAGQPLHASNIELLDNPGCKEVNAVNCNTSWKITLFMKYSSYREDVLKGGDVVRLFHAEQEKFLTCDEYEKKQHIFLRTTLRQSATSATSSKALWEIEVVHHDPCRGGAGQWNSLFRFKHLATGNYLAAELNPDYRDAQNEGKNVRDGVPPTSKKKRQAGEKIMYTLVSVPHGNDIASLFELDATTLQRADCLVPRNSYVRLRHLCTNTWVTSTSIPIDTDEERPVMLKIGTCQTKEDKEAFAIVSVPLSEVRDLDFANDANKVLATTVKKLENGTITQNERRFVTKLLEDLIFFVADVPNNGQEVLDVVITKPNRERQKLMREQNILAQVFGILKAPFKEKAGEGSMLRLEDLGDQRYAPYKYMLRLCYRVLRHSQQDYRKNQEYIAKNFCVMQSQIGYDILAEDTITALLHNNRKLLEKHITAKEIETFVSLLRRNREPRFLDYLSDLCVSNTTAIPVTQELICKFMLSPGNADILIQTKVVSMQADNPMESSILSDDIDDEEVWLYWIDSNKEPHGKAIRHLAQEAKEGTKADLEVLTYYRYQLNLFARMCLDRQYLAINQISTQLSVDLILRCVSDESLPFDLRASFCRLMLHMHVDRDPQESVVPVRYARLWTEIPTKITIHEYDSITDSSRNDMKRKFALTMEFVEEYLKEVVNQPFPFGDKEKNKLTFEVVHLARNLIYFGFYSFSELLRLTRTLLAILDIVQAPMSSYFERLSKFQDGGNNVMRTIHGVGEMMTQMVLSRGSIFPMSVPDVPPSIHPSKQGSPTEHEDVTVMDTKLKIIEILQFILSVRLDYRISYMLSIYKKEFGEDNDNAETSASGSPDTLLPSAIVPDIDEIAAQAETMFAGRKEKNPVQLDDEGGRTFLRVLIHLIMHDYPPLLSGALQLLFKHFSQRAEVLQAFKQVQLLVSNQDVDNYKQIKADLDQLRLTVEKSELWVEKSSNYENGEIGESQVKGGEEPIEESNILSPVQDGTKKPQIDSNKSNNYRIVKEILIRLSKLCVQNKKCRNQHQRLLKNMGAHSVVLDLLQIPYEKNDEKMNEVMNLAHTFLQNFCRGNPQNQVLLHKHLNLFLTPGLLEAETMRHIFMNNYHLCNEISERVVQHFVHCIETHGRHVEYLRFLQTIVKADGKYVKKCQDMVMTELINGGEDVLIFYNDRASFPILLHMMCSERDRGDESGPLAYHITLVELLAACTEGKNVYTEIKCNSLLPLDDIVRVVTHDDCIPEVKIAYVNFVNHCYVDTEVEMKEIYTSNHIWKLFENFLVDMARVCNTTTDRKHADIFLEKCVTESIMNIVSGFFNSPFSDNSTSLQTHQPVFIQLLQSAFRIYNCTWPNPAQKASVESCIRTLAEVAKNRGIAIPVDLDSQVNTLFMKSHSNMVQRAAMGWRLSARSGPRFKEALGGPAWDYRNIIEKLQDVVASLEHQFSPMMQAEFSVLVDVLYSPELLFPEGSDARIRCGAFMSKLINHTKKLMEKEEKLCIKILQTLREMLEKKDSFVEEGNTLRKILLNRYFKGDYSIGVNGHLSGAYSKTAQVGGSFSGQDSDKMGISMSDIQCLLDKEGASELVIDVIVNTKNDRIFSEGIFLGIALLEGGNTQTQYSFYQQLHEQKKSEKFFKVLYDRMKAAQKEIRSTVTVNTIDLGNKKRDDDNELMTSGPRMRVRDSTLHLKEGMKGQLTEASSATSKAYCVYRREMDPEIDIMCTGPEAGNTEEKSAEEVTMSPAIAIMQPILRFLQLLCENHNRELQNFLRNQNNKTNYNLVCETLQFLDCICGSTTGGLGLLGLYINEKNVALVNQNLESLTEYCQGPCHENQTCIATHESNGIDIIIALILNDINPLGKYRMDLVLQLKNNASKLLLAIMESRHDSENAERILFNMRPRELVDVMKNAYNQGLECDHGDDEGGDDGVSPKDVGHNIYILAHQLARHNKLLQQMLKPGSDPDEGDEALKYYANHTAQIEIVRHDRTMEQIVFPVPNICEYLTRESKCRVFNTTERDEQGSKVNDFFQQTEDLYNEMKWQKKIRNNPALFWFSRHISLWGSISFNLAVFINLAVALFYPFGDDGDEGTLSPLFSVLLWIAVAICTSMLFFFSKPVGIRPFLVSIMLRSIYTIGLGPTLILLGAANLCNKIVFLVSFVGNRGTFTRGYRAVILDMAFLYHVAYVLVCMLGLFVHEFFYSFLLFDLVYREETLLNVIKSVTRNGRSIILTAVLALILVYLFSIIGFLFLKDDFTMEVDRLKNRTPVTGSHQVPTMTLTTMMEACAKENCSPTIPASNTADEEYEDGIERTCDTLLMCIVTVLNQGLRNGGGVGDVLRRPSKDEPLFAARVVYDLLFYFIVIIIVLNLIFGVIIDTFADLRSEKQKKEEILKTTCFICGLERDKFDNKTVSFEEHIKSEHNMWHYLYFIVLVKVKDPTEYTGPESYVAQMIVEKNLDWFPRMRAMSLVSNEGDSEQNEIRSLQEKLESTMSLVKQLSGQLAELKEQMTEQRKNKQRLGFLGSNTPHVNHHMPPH
Sequence of UniProt P52333 (P52333 whole entry, looked up): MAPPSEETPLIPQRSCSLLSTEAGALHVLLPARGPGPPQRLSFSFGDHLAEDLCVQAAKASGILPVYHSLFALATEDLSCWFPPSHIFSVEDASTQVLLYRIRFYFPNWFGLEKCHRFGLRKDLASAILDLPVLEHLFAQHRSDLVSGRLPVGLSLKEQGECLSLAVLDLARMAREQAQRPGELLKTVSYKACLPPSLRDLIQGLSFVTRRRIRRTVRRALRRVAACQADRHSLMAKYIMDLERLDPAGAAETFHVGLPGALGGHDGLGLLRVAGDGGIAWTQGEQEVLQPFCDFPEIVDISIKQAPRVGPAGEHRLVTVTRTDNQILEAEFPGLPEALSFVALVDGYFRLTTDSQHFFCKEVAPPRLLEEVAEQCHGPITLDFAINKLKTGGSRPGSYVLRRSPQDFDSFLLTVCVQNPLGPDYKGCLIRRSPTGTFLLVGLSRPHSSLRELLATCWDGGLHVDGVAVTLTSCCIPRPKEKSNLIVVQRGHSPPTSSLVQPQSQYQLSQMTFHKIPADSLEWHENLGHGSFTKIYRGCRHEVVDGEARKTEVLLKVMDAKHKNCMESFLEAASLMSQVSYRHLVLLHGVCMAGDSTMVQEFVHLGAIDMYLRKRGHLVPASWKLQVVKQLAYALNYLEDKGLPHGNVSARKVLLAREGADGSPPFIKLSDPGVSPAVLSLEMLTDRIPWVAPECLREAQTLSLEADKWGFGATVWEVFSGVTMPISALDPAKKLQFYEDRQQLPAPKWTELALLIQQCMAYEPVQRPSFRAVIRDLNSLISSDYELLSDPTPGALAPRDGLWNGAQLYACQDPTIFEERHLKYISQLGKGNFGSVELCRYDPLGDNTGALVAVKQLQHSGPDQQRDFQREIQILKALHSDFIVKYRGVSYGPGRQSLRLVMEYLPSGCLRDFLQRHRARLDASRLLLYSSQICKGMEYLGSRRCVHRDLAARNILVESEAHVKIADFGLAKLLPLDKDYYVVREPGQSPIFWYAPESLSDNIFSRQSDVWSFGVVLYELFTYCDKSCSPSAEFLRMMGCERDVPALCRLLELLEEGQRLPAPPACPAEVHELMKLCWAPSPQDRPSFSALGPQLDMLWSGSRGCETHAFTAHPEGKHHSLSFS
Sequence of UniProt Q9BQQ3 (Q9BQQ3 whole entry, looked up): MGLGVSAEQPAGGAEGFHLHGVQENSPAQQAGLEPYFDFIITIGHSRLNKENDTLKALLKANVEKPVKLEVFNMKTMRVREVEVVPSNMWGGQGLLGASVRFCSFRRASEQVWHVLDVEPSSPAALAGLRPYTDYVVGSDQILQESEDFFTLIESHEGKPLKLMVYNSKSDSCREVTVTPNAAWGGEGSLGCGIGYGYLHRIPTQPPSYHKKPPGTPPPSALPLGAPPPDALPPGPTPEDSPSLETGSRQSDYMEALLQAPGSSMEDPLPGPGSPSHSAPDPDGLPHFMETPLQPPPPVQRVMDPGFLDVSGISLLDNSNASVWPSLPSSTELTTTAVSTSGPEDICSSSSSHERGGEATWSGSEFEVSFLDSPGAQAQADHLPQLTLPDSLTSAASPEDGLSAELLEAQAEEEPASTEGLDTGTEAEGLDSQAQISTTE
Sequence of UniProt Q9UKP3 (Q9UKP3 whole entry, looked up): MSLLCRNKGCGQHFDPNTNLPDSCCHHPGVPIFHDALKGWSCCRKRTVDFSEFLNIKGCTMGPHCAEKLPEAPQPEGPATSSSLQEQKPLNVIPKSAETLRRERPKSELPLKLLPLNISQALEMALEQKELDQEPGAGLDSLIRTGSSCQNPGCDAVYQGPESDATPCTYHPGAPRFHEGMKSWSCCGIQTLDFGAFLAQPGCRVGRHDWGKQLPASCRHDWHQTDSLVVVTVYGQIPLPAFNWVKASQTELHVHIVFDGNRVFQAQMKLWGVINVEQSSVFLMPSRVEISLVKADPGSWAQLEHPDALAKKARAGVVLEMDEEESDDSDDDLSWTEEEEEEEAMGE
Sequence of UniProt P17096 (P17096 whole entry, looked up): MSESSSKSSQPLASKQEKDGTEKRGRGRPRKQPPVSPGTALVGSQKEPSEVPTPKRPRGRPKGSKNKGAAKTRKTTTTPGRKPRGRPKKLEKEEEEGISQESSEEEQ

Row | Target | log2 fold change (vemurafenib) | log2 fold change [1] | log2 fold change (barasertib) | log2 fold change (volasertib) | log2 fold change [2] | log2 fold change [3] | log2 fold change (sotrastaurin) | log2 fold change (alvocidib) | log2 fold change (defactinib) | log2 fold change [4] | log2 fold change (saracatinib) | log2 fold change [5] | log2 fold change [6] | log2 fold change [7] | log2 fold change [8] | log2 fold change (Tubastatin A) | log2 fold change (encorafenib) | log2 fold change [9] | log2 fold change (alisertib) | log2 fold change (gefitinib)
1 | JAK3 (UniProt P52333) | -0.127 | 0.014 | 0.064 | -0.062 | 0.524 | -0.488 | 0.014 | 0.254 | 0.06 | -0.041 | – | – | – | – | – | – | – | – | – | –
2 | ITPRIP (UniProt Q8IWB1) | – | – | – | – | – | – | – | – | – | – | -0.143 | 0.994 (active) | -0.268 | – | – | – | – | – | – | –
3 | GORASP1 (UniProt Q9BQQ3) | 0.011 | -0.016 | – | 0.092 | -0.025 | 0.08 | 0.016 | -0.052 | 0.008 | 0.076 | 0.03 | 0.018 | -0.071 | -0.065 | -0.019 | -0.035 | 0.108 | -0.009 | -0.037 | 0.016
4 | GPN2 (UniProt Q9H9Y4) | -0.027 | 0.026 | – | -0.028 | 0.009 | 0.019 | 0.021 | -0.034 | 0.112 | -0.038 | 0.003 | -0.004 | -0.007 | -0.098 | 0.072 | -0.027 | 0.19 | -0.038 | 0.008 | -0.001
5 | ITGB1BP2 (UniProt Q9UKP3) | 0.045 | – | – | – | -0.032 | 0.443 | – | -0.116 | -0.112 | – | 0.005 | – | -0.018 | -0.07 | – | – | -0.137 | 0.044 | – | –
6 | GSTM2 (UniProt P28161) | -0.005 | 0.07 | 0.024 | 0.005 | 0.131 | -0.091 | – | 0.079 | 0.036 | -0.015 | 0.003 | 0.009 | -0.016 | 0.015 | -0.027 | 0.045 | -0.024 | 0.068 | 0.01 | 0.034
7 | IPP (UniProt Q9Y573) | -0.102 | 0.056 | – | -0.162 | 0.057 | -0.014 | – | 0.001 | 0.016 | 0.06 | -0.035 | -0.07 | 0.029 | 0.169 | 0.006 | -0.075 | -0.138 | -0.171 | – | –
8 | HSPA8 (UniProt E9PN89) | – | -0.06 | -0.041 | -0.005 | -0.366 | 0.32 | 0.308 | -0.248 | – | 0.013 | -0.01 | -0.074 | -0.075 | 0.057 | -0.114 | 0.066 | 0.088 | 0.035 | 0.11 | 0.076
9 | IMPDH2 (UniProt H0Y4R1) | -0.047 | 0.114 | 0.134 | 0.001 | 0.059 | 0.129 | 0.116 | -0.12 | 0.101 | -0.035 | 0.043 | – | 0.014 | 0.195 | -0.1 | -0.554 (active) | -0.014 | -0.505 (active) | -0.038 | 0.052
10 | HYDIN (UniProt Q4G0P3) | -0.075 | 0.081 | – | 0.021 | – | – | – | – | 0.045 | -0.154 | 0.028 | – | 0.414 | 0.089 | 0.76 | -0.041 | 0.172 | -0.02 | – | –
11 | GPA33 (UniProt Q99795) | -0.038 | -0.014 | -0.047 | 0.081 | -0.925 (active) | 0.612 (active) | – | -0.349 | -0.099 | 0.039 | -0.005 | -0.076 | -0.193 | -0.011 | -0.032 | 0.103 | 0.053 | -0.027 | 0.071 | 0.125
12 | HNRNPUL1 (UniProt M0R247) | – | – | 0.109 | – | 0.004 | 0.037 | – | -0.042 | – | – | – | -0.03 | – | – | – | – | – | – | – | –
13 | ITPR2 (UniProt Q14571) | – | -0.044 | – | 0.336 | – | – | – | – | – | 0.234 | 0.088 | 0.074 | 0.239 | – | -0.222 | -0.03 | – | – | 0.001 | -0.019
14 | IGF2BP2 isoform 6 (UniProt Q9Y6M1) | – | -0.003 | – | -0.153 | – | – | – | – | – | 0.289 | – | – | – | – | – | – | – | – | – | –
15 | HMGN5 (UniProt Q5JSK9) | – | -0.013 | -0.03 | 0.054 | – | – | – | – | – | 0.055 | – | – | – | 0.039 | – | – | 0.055 | -0.111 | 0.049 | 0.063
16 | GYPA, A0A2R8Y7F9 | – | – | 0.066 | – | -0.812 | 0.25 | – | -0.218 | – | – | – | – | – | – | – | – | – | – | – | –
17 | KATNBL1 (UniProt Q9H079) | -0.011 | -0.03 | – | 0.039 | -0.105 | 0.055 | -0.004 | -0.106 | -0.014 | 0.025 | -0.068 | -0.033 | 0.037 | 0.284 | – | – | -0.137 | -0.188 | -0.161 | -0.254
18 | IGFBP4 (UniProt P22692) | – | -0.171 | -0.281 | -0.002 | -0.063 | 0.009 | -0.028 | -0.149 | – | 0.454 (active) | 0.016 | 0.045 | -0.084 | – | 0.04 | -0.083 | – | – | -0.005 | 0.005
19 | ISL2 (UniProt Q96A47) | – | – | -0.108 | – | 0.832 (active) | -0.397 (active) | -0.107 | 0.36 | – | – | 0.028 | -0.042 | 0.025 | – | 0.018 | 0.032 | – | – | – | –
20 | HMGA1 isoform 2 (UniProt P17096) | – | 0.019 | – | 0.034 | 0.875 (active) | -0.339 | -0.106 | 0.289 | – | -0.038 | 0.053 | 0.085 | 0.034 | – | 0.027 | 0.102 | – | – | -0.255 | -0.442
21 | HDAC3 (UniProt E7ESJ6) | – | 0.031 | – | -0.16 | – | – | – | – | – | -0.005 | – | – | – | – | – | – | – | – | – | –
